Experimental findings from the OligoGym collection are described below.
Also: reference of the scale not given here.

The first experiment concerns the target TNFAIP6. The experiment can be described thus: pooled miR-30 sensor sort-seq; sequence = guide strand. As to conditions: shRNA.
Turning to TTATCTTCGTACTCATTTGGGA, the sensor-assay potency score (higher = more potent) is -0.091.

Sequence TTGTATTTTTTCCTTGACTGGA gave a sensor-assay potency score (higher = more potent) of -0.793.

Sequence TTCAAATTCACACACCGCCTTA registered a sensor-assay potency score (higher = more potent) of -0.588.

On to TATCTTCGTACTCATTTGGGAA, for which the sensor-assay potency score (higher = more potent) is -0.842.

The sequence TATTTCAACATAATCAGCCAAG showed a sensor-assay potency score (higher = more potent) of -1.38.

As to TTGAGTGTCTTCCCATAGCAAG, the sensor-assay potency score (higher = more potent) is -1.58.

Sequence TTCCAGTAGAAGTAGTACTTGT came in with a sensor-assay potency score (higher = more potent) of -0.0924.

TACTTGAGTCTAATGTGCCAGT came in with a sensor-assay potency score (higher = more potent) of -0.543.

In turn, TTCTCTGTGGTACACACCGGCT showed a sensor-assay potency score (higher = more potent) of -1.32.

TAAAAATTTGCTTTGGATCTGT gave a sensor-assay potency score (higher = more potent) of 0.758.

Another experiment addresses TNFRSF10A. Described as above. As to conditions: shRNA.
Regarding TTAACTCCTAACACCTAAGAGG, the sensor-assay potency score (higher = more potent) was -0.905.

For TTCTTTGTGGACACACTCGATG, the sensor-assay potency score (higher = more potent) is -0.86.

Consider AAACTTGTCAAAGAACAGCATC, for which the sensor-assay potency score (higher = more potent) was -1.04.

As to TTGATGGTTGCAGCTGAGCTAG, the sensor-assay potency score (higher = more potent) was -1.28.

In turn, TTTCGTGAGGTCCAGCTGCCTC gave a sensor-assay potency score (higher = more potent) of -0.987.

In turn, TTGCATACAAGGCATCCCCTGG displayed a sensor-assay potency score (higher = more potent) of -0.804.

In turn, TCTAAGTAGATGAACTTTCCAG displayed a sensor-assay potency score (higher = more potent) of -0.118.

Take TCTTCTAAGTAGATGAACTTTC: the sensor-assay potency score (higher = more potent) is -0.791.

In turn, TTGAAGGTCTTGTGGACCCGGA returned a sensor-assay potency score (higher = more potent) of 0.23.

On to TTGATCATGAAGTTTGATGGTT, for which the sensor-assay potency score (higher = more potent) was determined as 0.371.

The sequence TGTATTAACTCCTAACACCTAA returned a sensor-assay potency score (higher = more potent) of -0.808.

The target of a further experiment is TNIP2. The experiment is described as above. Conditions: shRNA.
In turn, TTCAACGTGAGTCACCTTCTGT gave a sensor-assay potency score (higher = more potent) of -0.171.

TAACAGTCGATTTTCTTCCTGC showed a sensor-assay potency score (higher = more potent) of 0.411.

Consider TTGCTCGTCACTGAAGCACTGC, for which the sensor-assay potency score (higher = more potent) worked out at 0.0739.

On to TATTCCATAGAACAGGATGGGG, for which the sensor-assay potency score (higher = more potent) was -0.938.

On to TTGAATCCTACTTTGAGCCCGT, for which the sensor-assay potency score (higher = more potent) was determined as 0.603.

Sequence TTCTGACATGAAGTCATCCTTG had a sensor-assay potency score (higher = more potent) of -0.577.

For the sequence TTTTCTCTTCCAACTGTCTGTT, the sensor-assay potency score (higher = more potent) is -0.371.

In the case of TCCAACTGTCTGTTGAGCCGGG, the sensor-assay potency score (higher = more potent) was -0.18.

Turning to TTCTCTTCCAACTGTCTGTTGA, the sensor-assay potency score (higher = more potent) worked out at 0.202.

TTTCTCTTCCAACTGTCTGTTG returned a sensor-assay potency score (higher = more potent) of -0.51.

TTCTTCTAGTCGCTCAGTCAGC came in with a sensor-assay potency score (higher = more potent) of -0.848.

Take TTTATTTTCTCTTCCAACTGTC: the sensor-assay potency score (higher = more potent) turned out to be 0.553.

The target of another experiment is TNK1. The description is as above. As to conditions: shRNA.
Sequence TACAAAGTCGAAGTGCTCTGGC showed a sensor-assay potency score (higher = more potent) of 0.534.

As for TAATGCTCCAGGATGCGCCAGC, the sensor-assay potency score (higher = more potent) was -0.794.

Sequence TCTCATAATCCATACTACCAGC displayed a sensor-assay potency score (higher = more potent) of -1.03.

Sequence TTGCCTTCTTTCTGTCTCCATC came in with a sensor-assay potency score (higher = more potent) of -1.2.

Regarding TAGACTTAGGCCCAGAACGTAG, the sensor-assay potency score (higher = more potent) is -0.86.

As for TTCAGAGCTTCGGACAGTCTGC, the sensor-assay potency score (higher = more potent) was -0.64.

With TTTGAAGGTGCGACCATTCTGG, the sensor-assay potency score (higher = more potent) was determined as 0.416.
